Assay outcomes deposited in PubChem BioAssay by National Center for Advancing Translational Sciences (NCATS).
HP1b chromo inh = HP1-beta chromodomain-methylated histone interaction inhibition; AlphaScreen HP1-beta / biotin-H3K9me3 peptide binding; AID 540317; Potency, µM (highest dose often 114 µM), for inactives: top-dose activity change, negative = inhibition, hits mostly inhibitors; actives 0.56% (n = 390,000); note: potency is the fitted concentration of half-maximal effect; nearly all actives have a fitted effect of over 70% in size
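Compound inhibition of the preformed complex between 50 nM HP1-beta and 50 nM biotinylated H3K9me3 peptide was read by AlphaScreen. Buffer was PBS pH 7.4 with 0.01% Tween-20. Incubations ran 30 min at room temperature, with 10 ug/mL donor/acceptor beads.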
G9a inh-1 = blocks human histone lysine methyltransferase G9a. Q96KQ7. G9a H3K9 monomethylation, AlphaScreen, 2 h. Potency, µM (doses to about 102 µM), inactives show at the top dose activity, negative = inhibition, most hits filed as inhibitors. actives 8.8% (n = 350,000). AID 504332; note: potency is the fitted concentration of half-maximal effect; % is set by controls: 0 for no effect and ±100 for the full control effect; nearly all actives have a fitted effect of over 75% in size
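Chemiluminescent proximity detection of H3K9 monomethylation, read after 10 min bead incubation in the dark. Reaction: 20 nM G9a, 500 nM biotin-H3K9 peptide, 20 uM SAM cofactor, 2 h, room temperature, following 15 min enzyme-compound preincubation.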
JMJD2A Tudor inh = blocks the human JMJD2A Tudor domain | AlphaScreen JMJD2A-Tudor / H3K4me3 peptide binding | Potency, µM (doses to about 114 µM), without a hit: top-dose activity change, negative = inhibition, most hits filed as inhibitors | actives 4.4% (n = 390,000) | AID 504339; note: potency is the fitted concentration of half-maximal effect; % is set by controls: 0 for no effect and ±100 for the full control effect; nearly all actives have a fitted effect of over 50% in size
Target sequence (O75164 whole entry, looked up, the tested form may be a part): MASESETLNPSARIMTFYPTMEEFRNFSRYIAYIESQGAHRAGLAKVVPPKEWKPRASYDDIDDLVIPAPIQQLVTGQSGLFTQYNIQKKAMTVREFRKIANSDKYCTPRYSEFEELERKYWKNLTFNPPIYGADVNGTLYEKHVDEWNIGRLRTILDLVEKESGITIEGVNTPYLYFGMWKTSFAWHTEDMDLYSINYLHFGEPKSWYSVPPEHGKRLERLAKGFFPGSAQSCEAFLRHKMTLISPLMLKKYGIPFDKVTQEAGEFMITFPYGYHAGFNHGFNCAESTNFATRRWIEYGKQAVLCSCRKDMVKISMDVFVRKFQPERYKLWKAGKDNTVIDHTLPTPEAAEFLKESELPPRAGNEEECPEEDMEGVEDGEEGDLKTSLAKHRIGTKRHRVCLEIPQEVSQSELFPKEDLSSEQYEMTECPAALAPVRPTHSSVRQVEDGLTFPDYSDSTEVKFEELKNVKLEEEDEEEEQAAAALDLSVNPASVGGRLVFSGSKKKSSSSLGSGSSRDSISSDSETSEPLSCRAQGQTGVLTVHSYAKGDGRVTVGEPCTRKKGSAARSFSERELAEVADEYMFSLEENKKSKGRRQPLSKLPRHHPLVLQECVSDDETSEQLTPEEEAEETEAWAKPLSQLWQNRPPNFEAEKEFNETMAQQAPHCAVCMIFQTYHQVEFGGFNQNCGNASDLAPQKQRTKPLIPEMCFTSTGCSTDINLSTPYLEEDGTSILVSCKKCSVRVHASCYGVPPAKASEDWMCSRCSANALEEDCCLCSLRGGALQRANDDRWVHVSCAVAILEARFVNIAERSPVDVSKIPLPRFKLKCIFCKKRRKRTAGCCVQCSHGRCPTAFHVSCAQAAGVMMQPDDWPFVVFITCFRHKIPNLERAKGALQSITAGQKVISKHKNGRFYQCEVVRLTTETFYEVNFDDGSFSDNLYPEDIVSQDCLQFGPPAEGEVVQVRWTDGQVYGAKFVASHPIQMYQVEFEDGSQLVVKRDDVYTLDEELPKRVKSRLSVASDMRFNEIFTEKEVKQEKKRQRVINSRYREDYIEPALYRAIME
BAZ2B inh = BAZ2B (human) inhibition | Q9UIF8 | AlphaScreen BAZ2B-H3K14Ac peptide displacement | Potency, µM (series often up to 114 µM), for the others: at the highest dose activity change, negative = inhibition, hits mostly inhibitors | actives 4.4% (n = 360,000) | AID 504333; note: potency is the fitted concentration of half-maximal effect; % is set by controls: 0 for no effect and ±100 for the full control effect; nearly all actives have a fitted effect of over 60% in size
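Compounds, titrated to a top concentration of 110 uM, were incubated 30 min at room temperature with preformed BAZ2B/acetyl-K14 H3 peptide complex (50 nM each). Proximity signal was measured by AlphaScreen after 20 min with beads.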
L3MBTL1 inh-1 = L3MBTL1 (human) inhibition; Potency, µM (highest dose often 57.1 µM), without a hit: at the highest dose activity, negative = inhibition, hits mostly inhibitors; AID 485360; actives 0.66% (n = 230,000); AlphaScreen L3MBTL1–H3K9me1 peptide binding; note: potency is the fitted concentration of half-maximal effect; % is set by controls: 0 for no effect and ±100 for the full control effect; nearly all actives have a fitted effect of over 60% in size
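L3MBTL1 (50 nM) pre-complexed 30 min with biotinylated H3(1-15)K9me1 peptide (75 nM), then compounds added for 30 min at room temperature; AlphaScreen streptavidin donor/nickel chelate acceptor beads (10 ug/mL final) read after 30 min dark incubation.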
L3MBTL1 inh-2 = validation of human L3MBTL1 methyl-lysine binding inhibitors; shares compounds with L3MBTL1 inh-1; L3MBTL1 methyl-lysine binding inhibition, biochemical qHTS; Potency, µM, most hits filed as inhibitors; actives 91% (n = 500); AID 540279; note: potency is the fitted concentration of half-maximal effect; nearly all actives have a fitted effect of over 70% in size
L3MBTL1 ctr = interferes with AlphaScreen signal in L3MBTL1 counterscreen; Potency, µM (titrated, usually from 57.1 µM), for inactives: at the highest dose activity change, negative = inhibition, hits mostly inhibitors; shares compounds with L3MBTL1 inh-1; 500 tested, under 10 active; AlphaScreen counterscreen, signal inhibition; note: potency is the fitted concentration of half-maximal effect; 0% is about no effect
ME-1 growth = inhibitors of ME-1 leukemia cell proliferation, CBFb-RUNX1 project. shares compounds with BAZ2B inh. ME-1 cell proliferation, ATP luminescence, 48 h. Potency, µM (series often up to 56.1 µM), without a hit: at the top dose activity change, negative = inhibition, actives largely listed as inhibitors. actives 20% (n = 140)
G9a inh-2 = inhibits human G9a histone lysine methyltransferase, hit confirmation | shares compounds with JMJD2A Tudor inh | actives 89% (n = 370) | G9a H3K9 monomethylation, AlphaScreen, 2 h | Potency, µM, most hits filed as inhibitors | AID 588344; note: potency is the fitted concentration of half-maximal effect; nearly all actives have a fitted effect of over 65% in size
* hit, by the source's call; ? = inconclusive; nt = no result shown; ! = repeats disagree; [ ] = remark or other dose. This is a sample that favours compounds with a hit; in the whole collection about 11% have one here. Calls come from the whole dose curve; as a rule, active = well fitted curve in the direction sought with a large enough effect; inconclusive = small, poorly fitted or top-dose-only effect, or another doubt; inactive = no such curve, though single readings can be large; an effect the other way counts as inactive or inconclusive.

SMILES | HP1b chromo inh | G9a inh-1 | JMJD2A Tudor inh | BAZ2B inh | L3MBTL1 inh-1 | others
CN(N=O)c1cc(O)ccc1O | ? | 0.6µM* | 6.3µM* | nt | nt | ME-1 growth=40µM*
O=C(COc1ccc(Cl)cc1)N1CCN(Cc2ccc([N+](=O)[O-])cc2)CC1 | ? | 2.5µM* | 11µM* | nt | -5% | G9a inh-2=35*
COc1ccc(CCNCc2ccc3c(c2)n(C)c(=O)n3C)cc1 | 19% | -2%[59 µM] | -9% | -4% | nt
CCc1nn2c(=O)cc(N3CCN(C)CC3)nc2s1 | nt | nt | -18% | nt | nt
O=c1[nH]c(=O)n(Cc2ccco2)c(O)c1/C=N/N1CCCCCC1 | 7% | ? | -13% | -8% | -12%
c1ccc(CNCCc2ccc3c(c2)OCO3)nc1 | 4% | 1.8µM* | ? | 45µM* | -16% | G9a inh-2=?
NCC(CP(=O)(O)O)c1ccc(Cl)cc1 (stereo not given) | nt | 4%[59 µM] | nt | nt | nt
Cc1cc(N2CCNCC2)nc2ccccc12 | 34% | ? | -17% | -5% | 0% | G9a inh-2=?
CC(C)(C)n1cccc1/C=C1\C(=O)NC(=O)N(c2ccccc2)C1=O | 31% | ? | -24% | -10% | -1%
O=C1NC(=S)N(C2CC2)C(=O)/C1=C/c1ccc2c(c1)CCN2CCCCl | ? | 11µM* | 45µM* | 32µM* | 32µM* | L3MBTL1 inh-2=4.2*;L3MBTL1 ctr=-2%
CCCCC/C=C\C/C=C\C/C=C\C/C=C\CCCC(N)=O | nt | 45%[59 µM] | nt | nt | nt
C#C[C@]1(O)CC[C@H]2[C@@H]3CCC4=CC(=O)CCC4(C)[C@H]3CCC21C (stereo not given in full) | nt | -30%[59 µM] | nt | nt | nt
O=C(O)c1cn(Cc2ccccc2)nc1-c1ccccc1 | 33% | 6% | -10% | -17% | 4%
CCCCNC(=O)Oc1c(Br)cc2sc(=O)oc2c1Br | nt | 8.9µM* | nt | 50µM* | nt | ME-1 growth=?
O=C(Nc1ccc(Cl)c(C(F)(F)F)c1)c1ccc2c(c1)CCN2S(=O)(=O)c1ccccc1 | 64% | 8%[59 µM] | 6% | 2% | nt
CN1CCC(N2CC3CC(C2)c2cccc(=O)n2C3)CC1 (stereo not given) | 12% | ? | -24% | 3% | 40µM* | L3MBTL1 inh-2=27*;L3MBTL1 ctr=13%
Cc1ccc(OCC(=O)N2CCN(Cc3cccnc3)CC2)cc1 | ? | 2.8µM* | 4µM* | nt | 1% | G9a inh-2=16*
Cc1cc2c(cc(C(=O)N3CCC(C(=O)NC4CCCC4)CC3)n2Cc2c(F)cccc2Cl)o1 | 1% | -137%[59 µM] | ? | ? | nt
CCc1nc(-c2ccc(C)nc2OC)no1 | 7% | ? | -12% | -7% | nt | G9a inh-2=1.8*
Cc1cccc(-n2c(O)c(/C=N/Nc3nc4c(c(=O)n(C)c(=O)n4C)n3C)c(=O)[nH]c2=S)c1 | -19% | ? | ? | ? | -1% | ME-1 growth=-13%
CCN(CC)CCO[C@H]1CC[C@@]2(C)C(=CC[C@@H]3[C@H]2CC[C@]2(C)C(=O)CC[C@H]32)C1 | nt | -2%[12.7 µM] | nt | nt | nt
CCOc1ccc(N2C(=O)/C(=C/c3ccc(C)o3)C(=O)NC2=S)cc1 | ? | nt | 25µM* | ? | 22µM* | L3MBTL1 inh-2=2.7*;L3MBTL1 ctr=7%
Cc1cc(/C=C2\C(=O)NC(=O)N(Cc3ccco3)C2=O)c(C)n1-c1ccc(C(=O)O)cc1 | ? | 50µM* | -32% | 50µM* | 28µM* | L3MBTL1 inh-2=13*;L3MBTL1 ctr=1%
CSc1ccc(CN2CCN(C(=O)COc3cccc(C)c3)CC2)cc1 | 40µM* | 10µM* | 8.9µM* | 50µM* | -15% | G9a inh-2=40*
Fc1cccc(CCNCc2ccccn2)c1 | -1% | 1.6µM* | 3.5µM* | 20µM* | -10% | G9a inh-2=28*
SMILES | HP1b chromo inh | G9a inh-1 | JMJD2A Tudor inh | BAZ2B inh | L3MBTL1 inh-1 | others
Cc1nnc(NC(=O)c2cccn(Cc3ccccc3F)c2=O)s1 | 25%[57 µM] | ? | -8% | 0% | nt
Cc1cc(/C=C2\C(=O)NC(=O)N(Cc3ccccc3Cl)C2=O)c(C)n1-c1ccc(C(=O)O)cc1 | 71µM* | 25µM* | ? | 50µM* | 28µM* | L3MBTL1 inh-2=5.3*;L3MBTL1 ctr=8%
CNc1ccc(C(=O)CC(O)CCC(C)C2OC(=O)CC(O)CC(=O)CC(O)CC(O)CC(O)CC(O)CC3(O)CC(O)C(C(=O)OC)C(CC(O[C@@H]4OC(C)C(O)C(N)C4O)/C=C/C=C/C=C/C=C/C=C/C=C/C=C/C2C)O3)cc1 (stereo not given in full) | nt | 7%[2.33 µM] | nt | nt | nt
C[C@]12CC[C@H]3[C@@H](CC[C@@]45O[C@@H]4C(=O)C(C#N)C[C@]35C)[C@@H]1CC[C@@H]2O (stereo not given in full) | nt | -21%[12.7 µM] | nt | nt | nt
C=C1CC[C@H](O)C/C1=C/C=C1\CCC[C@]2(C)[C@H]1CC[C@H]2[C@@H](C)CCCC(C)C | nt | 21%[21.5 µM] | nt | nt | nt | ME-1 growth=-2%
N#Cc1ccc(CN2CC[C@@]3(CCCN(C(=O)Oc4ccccc4)C3)C2)cc1 | nt | 0%[12.7 µM] | nt | nt | nt
CCN1C[C@]2(C)CC[C@H](OC)[C@@]34[C@@H]2[C@H](OC(C)=O)[C@]2(OCO[C@@]25C[C@@H](OC)[C@@H]2C[C@@]3(O)[C@H]5[C@@H]2OC)[C@H]14 | nt | 20%[21.5 µM] | nt | nt | nt
Cn1c(=O)n(C)c2cc(CNCCc3ccccc3)ccc21 | 46% | -1%[59 µM] | -3% | -33% | nt
CCCCc1ccc(C(=O)O)nc1 | 33% | 6µM*! | 9% | 4µM* | 8.9µM* | ME-1 growth=?
O=C1NC(=O)N(Cc2ccc(F)cc2)C(=O)/C1=C\c1ccoc1 | ? | 40µM* | 79µM* | 50µM* | 20µM* | L3MBTL1 inh-2=7.5*;L3MBTL1 ctr=1%
NC(=O)[C@@H]1CCCN1C(=O)[C@H](Cc1ccccc1)NC(=O)[C@@H]1CCCN1C(=O)[C@@H](N)Cc1ccc(O)cc1 | nt | 27%[59 µM] | nt | nt | nt
CCn1nc(-c2ccccc2)nc2c(=O)n(C)c(=O)nc1-2 | 36% | ? | -14% | 3% | 0.71µM* | ME-1 growth=11µM*
CC1=C2CC3C(CC=C4C[C@@H](O)CC[C@@]43C)[C@@H]2CC[C@]12O[C@@H]1C[C@H](C)CN[C@H]1[C@H]2C (stereo not given in full) | nt | -8%[59 µM] | nt | nt | nt
Cc1cc(/C=C2\C(=O)NC(=O)N(Cc3ccccc3)C2=O)c(C)n1-c1ccc(Cl)c(C(=O)O)c1 | -87% | 13µM* | 45µM* | 32µM* | 4.5µM* | L3MBTL1 inh-2=0.75*;L3MBTL1 ctr=-11%
C=C(C)[C@H]1Cc2c(ccc3c2O[C@@H]2COc4cc(OC)c(OC)cc4[C@@H]2C3=O)O1 | nt | 10%[12.7 µM] | nt | nt | nt
